Our source for the double positive events and percent response (vesicle binding) values is PubChem BioAssay AID2810 (NMMLSC, 2010).

A short description of this test: modulators of CD8 T cell-vesicle binding, confirmation, cherry-picked primary hits, two concentrations (AID 2810).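 For all read-outs here: lower values mean blocking of vesicle binding.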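 For percent response (vesicle binding): ratio of mean FL2 vesicle stain of CD8+ cells to that row's control.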 The conditions noted are these: 2C CD8+ T cell-vesicle binding, flow cytometry; for double positive events: CD8+/vesicle+ events.
Where [1] appears, read: at 15.4 µM, stronger effect = lower value.

About 65 (5%) of roughly 1,200 compounds were called active.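 Rule for the calls: active = at either tested dose, response and 90th-percentile vesicle-stain brightness of CD8 cells under set limits and under 9% cells vesicle-bound; inactive = the rest.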 The full list was thinned out, with actives kept by preference.

For `Cc1cc(C(=O)COC(=O)Cc2ccc(Cl)cc2)c(C)n1C`, the double positive events amounted to 13.6% (at 7.7 µM) and 22.5% under setting [1]. Also, the percent response (vesicle binding) is 160% (inactive) under setting [1] and 226% (response, at 7.7 µM).

For `COc1cc(F)c(C2=CC(=O)C[C@H](c3ccc(F)cc3)C2)cc1F`, the double positive events by setting is: (at 7.7 µM) 24.2%; under setting [1], 13.4%. For the same molecule, the percent response (vesicle binding) is, setting by setting: under setting [1], 170% (inactive); (response, at 7.7 µM) 320%.

Turning to `CN(CCCC(=O)N1CCN(c2ncccn2)CC1)S(=O)(=O)c1ccc(F)cc1`, the double positive events is, setting by setting: (at 7.7 µM) 7%; under setting [1], 13.1%. Also, the percent response (vesicle binding) by setting is: under setting [1], 151% (inactive); (response, at 7.7 µM) 122%.

Regarding `CN(C)S(=O)(=O)c1cccc(-n2sc3ccccc3c2=O)c1`, the double positive events runs as follows: (at 7.7 µM) 4.4%; under setting [1], 2.1%. In addition, the percent response (vesicle binding) reads like this: under setting [1], 52.8% (active); (response, at 7.7 µM) 173%.

For the molecule `CC(=O)Nc1ccccc1OC(C)C(=O)NC(C)c1ccc(F)cc1` (stereo unspecified), the double positive events runs as follows: (at 7.7 µM) 9.2%; under setting [1], 9%. The percent response (vesicle binding) runs as follows: under setting [1], 114% (inactive); (response, at 7.7 µM) 420%.

In the case of `CN(Cc1ccccc1)C(=O)c1ccc(NC(=O)Cc2cccc(NC(=O)C3CCCN(C(=O)C4CCC4)C3)c2)cc1` (stereo unspecified), the double positive events reads like this: (at 7.7 µM) 7.8%; under setting [1], 4.3%. The percent response (vesicle binding) is 54.8% (active) under setting [1] and 219% (response, at 7.7 µM).

For `Cn1nc(-c2ccccc2)c(CSc2ccccc2Cl)c1Cl`, the double positive events runs as follows: (at 7.7 µM) 14.2%; under setting [1], 30.1%. In addition, the percent response (vesicle binding) is, setting by setting: under setting [1], 241% (inactive); (response, at 7.7 µM) 251%.

As for `O=C(NCc1ccncc1)C(=O)NCC(c1ccco1)N1CCN(c2ccccc2F)CC1` (stereo unspecified), the double positive events reads like this: (at 7.7 µM) 28.7%; under setting [1], 13.3%. The percent response (vesicle binding) by setting is: under setting [1], 251% (inactive); (response, at 7.7 µM) 276%.

For `COc1ccc(NCc2nc3ccccc3n2CCOc2ccccc2)cc1`, the double positive events reads like this: (at 7.7 µM) 35.8%; under setting [1], 10.6%. Moreover, the percent response (vesicle binding) runs as follows: under setting [1], 221% (inactive); (response, at 7.7 µM) 261%.

Turning to `CCSc1nnc(NC(=O)c2ccc(F)c(S(=O)(=O)N3CCOCC3)c2)s1`, the double positive events stood at 23.7% (at 7.7 µM) and 34.2% under setting [1]. Besides, the percent response (vesicle binding) under setting [1] was 203% (inactive) and the percent response (vesicle binding) (response, at 7.7 µM) worked out at 209%.

For `CCOC(=O)C1(Cc2cccc(OC)c2)CCN(C/C=C/c2ccccc2)CC1`, the double positive events by setting is: (at 7.7 µM) 25.8%; under setting [1], 11%. In addition, the percent response (vesicle binding) is, setting by setting: under setting [1], 119% (inactive); (response, at 7.7 µM) 269%.

The molecule `COc1cc(OC)cc(C(=O)NC(C(=O)Nc2ccc3c(c2)CCC3)C(C)C)c1` (stereo unspecified) had a double positive events (at 7.7 µM) of 8.9% and a double positive events under setting [1] of 21%. Further, the percent response (vesicle binding) is, setting by setting: under setting [1], 368% (inactive); (response, at 7.7 µM) 147%.

Molecule `Cc1ccc(C(=O)NC(C)CCc2ccccc2)cc1[N+](=O)[O-]` (stereo unspecified) returned a double positive events (at 7.7 µM) of 27% and a double positive events under setting [1] of 32.4%. The percent response (vesicle binding) reads like this: under setting [1], 199% (inactive); (response, at 7.7 µM) 481%.

For `O=C(COc1ccccc1)NNC(=O)c1ccc(Cl)cc1`, the double positive events by setting is: (at 7.7 µM) 27.8%; under setting [1], 8%. The percent response (vesicle binding) under setting [1] is 220% (inactive) and the percent response (vesicle binding) (response, at 7.7 µM) was determined as 616%.

On to `CC(C)(CNC(=O)c1cc2c(s1)CCCC2)N1CCOCC1`, for which the double positive events runs as follows: (at 7.7 µM) 8%; under setting [1], 20.9%. In addition, the percent response (vesicle binding) was 213% (inactive) under setting [1] and 164% (response, at 7.7 µM).

On to `CCN(Cc1ccccc1)C(=O)c1ccc(C)c(S(=O)(=O)N2CCCCC2)c1`, for which the double positive events is, setting by setting: (at 7.7 µM) 11.9%; under setting [1], 30.2%. In addition, the percent response (vesicle binding) reads like this: under setting [1], 197% (inactive); (response, at 7.7 µM) 111%.

As to `CCOC(=O)CSc1nnnn1-c1cc(OC)c(Cl)cc1OC`, the double positive events reads like this: (at 7.7 µM) 20.1%; under setting [1], 5.9%. Also, the percent response (vesicle binding) reads like this: under setting [1], 53.3% (active); (response, at 7.7 µM) 312%.

In the case of `Cc1ncc([N+](=O)[O-])n1Cc1cccc(F)c1`, the double positive events by setting is: (at 7.7 µM) 7.3%; under setting [1], 11.5%. For the same molecule, the percent response (vesicle binding) under setting [1] is 118% (inactive) and the percent response (vesicle binding) (response, at 7.7 µM) is 274%.

For `O=C(NN1C(=O)C2C3C=CC([C@H]4CC34)[C@@H]2C1=O)c1ccc(Br)cc1` (stereo partly specified), the double positive events runs as follows: (at 7.7 µM) 33.5%; under setting [1], 31.2%. For the same molecule, the percent response (vesicle binding) is 590% (inactive) under setting [1] and 1000% (response, at 7.7 µM).

For the molecule `Cc1ccc(CN2CC(=O)N3[C@H]4c5cc(C)ccc5OC[C@@H]4[C@H](c4ccccc4)[C@]3(C)C2=O)cc1`, the double positive events by setting is: (at 7.7 µM) 8.3%; under setting [1], 11.2%. For the same molecule, the percent response (vesicle binding) is, setting by setting: under setting [1], 109% (inactive); (response, at 7.7 µM) 231%.

As to `COc1ccc(CNC(=O)c2cccnc2SC)cc1OC`, the double positive events (at 7.7 µM) was 9.3% and the double positive events under setting [1] amounted to 2%. The percent response (vesicle binding) was 29.8% (active) under setting [1] and 180% (response, at 7.7 µM).

For the molecule `CCOC(=O)CSc1nc(C)nc2c1sc1nc(C)c(C(C)=O)c(-c3ccc(OC)cc3)c12`, the double positive events (at 7.7 µM) worked out at 22.7% and the double positive events under setting [1] worked out at 7.5%. Besides, the percent response (vesicle binding) under setting [1] is 128% (inactive) and the percent response (vesicle binding) (response, at 7.7 µM) worked out at 327%.

As to `Cc1ccc(NC(=S)N(CCCN2CCOCC2)Cc2cccs2)c(C)c1`, the double positive events (at 7.7 µM) was 8.8% and the double positive events under setting [1] stood at 24.8%. The percent response (vesicle binding) is 268% (inactive) under setting [1] and 149% (response, at 7.7 µM).

`Cc1cc(C)c(/C=N/NC(N)=O)c(C)c1/C=N/NC(N)=O`: the double positive events reads like this: (at 7.7 µM) 38.1%; under setting [1], 18.6%. The percent response (vesicle binding) was 240% (inactive) under setting [1] and 428% (response, at 7.7 µM).

With `COc1ccc(C2=CC(=O)C[C@H](c3ccc4c(c3)OCO4)C2)cn1`, the double positive events is, setting by setting: (at 7.7 µM) 9.9%; under setting [1], 4.4%. Moreover, the percent response (vesicle binding) reads like this: under setting [1], 35.6% (active); (response, at 7.7 µM) 132%.

`c1csc(-c2nc3ccccc3[nH]2)c1`: the double positive events reads like this: (at 7.7 µM) 38.6%; under setting [1], 18.6%. In addition, the percent response (vesicle binding) is, setting by setting: under setting [1], 255% (inactive); (response, at 7.7 µM) 233%.

`COc1ccc(NC(=O)CN2CCN(S(=O)(=O)c3ccc(Cl)cc3)CC2)cc1`: the double positive events reads like this: (at 7.7 µM) 31.1%; under setting [1], 12%. In addition, the percent response (vesicle binding) is 124% (inactive) under setting [1] and 164% (response, at 7.7 µM).

As for `CCOc1ccc(-c2csc(NNC3=NCCCCC3)n2)cc1`, the double positive events (at 7.7 µM) was found to be 15.2% and the double positive events under setting [1] is 1.4%. Also, the percent response (vesicle binding) reads like this: under setting [1], 52.5% (active); (response, at 7.7 µM) 178%.

As for `O=C(COC(=O)C1(c2cccc(F)c2)CCCC1)NCc1ccc2c(c1)OCO2`, the double positive events was 15.2% (at 7.7 µM) and 3.1% under setting [1]. Moreover, the percent response (vesicle binding) was 106% (inactive) under setting [1] and 82.7% (response, at 7.7 µM).

With `COc1cccc(C(=O)O[C@@H]2[C@H](Cc3ccccc3)NS(=O)(=O)[C@H]3C[C@@H]4C=C[C@]23O4)c1`, the double positive events reads like this: (at 7.7 µM) 30%; under setting [1], 18.9%. For the same molecule, the percent response (vesicle binding) under setting [1] was 180% (inactive) and the percent response (vesicle binding) (response, at 7.7 µM) was 197%.

Consider `CC(C)(C)NC(=O)COc1ccc(CNCc2cccnc2)cc1`, for which the double positive events is 31% (at 7.7 µM) and 21.6% under setting [1]. The percent response (vesicle binding) reads like this: under setting [1], 446% (inactive); (response, at 7.7 µM) 334%.

For `CCCOc1ccc(C2=CC(=O)C[C@H](c3ccc(OC)cc3)C2)cc1`, the double positive events was 11% (at 7.7 µM) and 10.3% under setting [1]. In addition, the percent response (vesicle binding) was 69.4% (inactive) under setting [1] and 126% (response, at 7.7 µM).

Take `COC(=O)c1ccc(OC(=O)CS(=O)c2ccccc2[N+](=O)[O-])cc1` (stereo unspecified): the double positive events runs as follows: (at 7.7 µM) 15%; under setting [1], 3.4%. In addition, the percent response (vesicle binding) runs as follows: under setting [1], 143% (inactive); (response, at 7.7 µM) 395%.

For `COc1ccc(Cl)cc1NS(=O)(=O)c1cccc(C(=O)NCC(C)(C)N2CCOCC2)c1`, the double positive events reads like this: (at 7.7 µM) 20.7%; under setting [1], 18.3%. The percent response (vesicle binding) under setting [1] was 317% (inactive) and the percent response (vesicle binding) (response, at 7.7 µM) amounted to 710%.
